# Experimental data reported in PubChem BioAssay (NCATS).
# Results filed as inconclusive are left out. Activity calls are given as the source filed them. Calls follow the shape of the dose curve; as a rule, active = well fitted curve in the direction sought with a large enough effect; inconclusive = small, poorly fitted or top-dose-only effect, or another doubt; inactive = no such curve, though single readings can be large; an effect the other way counts as inactive or inconclusive.
# How the values were obtained:
# [1] = tested on: Zika virus NS2B-NS3 protease (unlinked complex); experiment: Primary screen GU Rhodamine qHTS for Zika virus inhibitors: Unlinked NS2B-NS3 protease assay (AID 1347159); conditions: Recombinant ZIKV NS2B-NS3 protease, Rhodamine110 substrate fluorescence; series mostly up to 107 µM; also: nearly all actives have a fitted effect of over 60% in size; also: potency is read from the fitted curve at half-maximal effect
# Summary of the method: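 Percent inhibition came from the 15-min rise in Rhodamine110 fluorescence (1.5 microM substrate, ~15% conversion), normalized to no-inhibitor and no-enzyme wells and Hill-fitted. Unlinked protease, 25 nM, pH 8.0 Tris buffer; compounds up to 114 microM, 15-min preincubation.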
# [2] = Confirmatory screen GU Rhodamine qHTS for Zika virus inhibitors qHTS (AID 1347157); conditions: purified enzyme assay, Rhodamine110 substrate fluorescence, 15 min; also: potency is read from the fitted curve at half-maximal effect; nearly all actives have a fitted effect of over 70% in size
# Summary of the method: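 Enzyme 25 nM in Tris-HCl pH 8.0 + 0.01% Tween 20; compounds up to 114 microM, 15 min RT dark; + Rhod110 substrate 1.5 microM; read t0 and 15 min; delta fluorescence → % inhibition → 4-parameter Hill fit.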
# [3] = tested on: Zika virus NS2B-NS3 protease (linked construct); experiment: Primary screen NINDS Rhodamine qHTS for Zika virus inhibitors (AID 1347160); conditions: purified NS2B-NS3 protease, Rhodamine110 substrate fluorescence; series mostly up to 57.1 µM; also: nearly all actives have a fitted effect of over 55% in size; also: potency is read from the fitted curve at half-maximal effect
# Summary of the method: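 Rhodamine110-peptide cleavage (1.5 µM substrate) by 25 nM linked NS2B-NS3 enzyme at pH 8.0 (Tris, Tween 20), after 15 min RT preincubation with compounds; 15-min fluorescence change normalized to controls and Hill-fitted.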
# [4] = Confirmatory screen NINDS Rhodamine qHTS for Zika virus inhibitors (AID 1347161); conditions: purified enzyme assay, Rhodamine110 substrate fluorescence, 15 min; also: potency is read from the fitted curve at half-maximal effect; nearly all actives have a fitted effect of over 60% in size
# Summary of the method: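 In 10 mM Tris-HCl pH 8.0 containing 0.01% Tween 20, linked NS2B-NS3 protease (25 nM final) is exposed to test compounds for 15 min. Cleavage of 1.5 microM Rhodamine110 substrate is tracked by fluorescence over 15 min.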
# [5] = Vero cells viability qHTS for Zika virus inhibitors (AID 1347167); conditions: cytotoxicity counter-screen (Zika); series mostly up to 45.9 µM; also: % is scaled to controls: 0 for no effect and ±100 for the full control effect
# Summary of the method: (§1)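 To flag cytotoxic protease inhibitors, viability is measured by ATP-dependent luminescence (CellTiter Glo) after cells attached overnight receive compound for 24 to 48 hours in DMEM with 4% FBS.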
# [6] = HepG2 cells viability qHTS for Zika virus inhibitors (AID 1347168); conditions: Zika counter-screen; series mostly up to 45.9 µM; also: % is scaled to controls: 0 for no effect and ±100 for the full control effect
# Summary of the method: as §1
# [7] = Tertiary RLuc qRT-PCR qHTS assay for Zika virus inhibitors (AID 1347169); conditions: infected Vero cells, reporter luminescence, 48-72 h; series mostly up to 45.9 µM; also: nearly all actives have a fitted effect of over 55% in size; also: potency is read from the fitted curve at half-maximal effect
# Summary of the method: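 Orthogonal cell-based infection assay using recombinant ZIKV-RLuc (Cambodian) in Vero cells; compound added prior to virus at MOI 1-2. Incubation lasts 48-72 hrs at 37 degrees C before live-cell Renilla substrate is added and luminescence measured.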
# [8] = tested on: Zika virus NS2B-NS3 protease (linked construct); experiment: Confirmatory screen NINDS AMC qHTS for Zika virus inhibitors (AID 1347152); conditions: Purified linked NS2B-NS3, AMC substrate fluorescence; series mostly up to 56.6 µM; also: potency is read from the fitted curve at half-maximal effect; nearly all actives have a fitted effect of over 70% in size
# Summary of the method: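 In this dose-response qHTS, AMC release from 10 microM Bz-Nle-KRR-AMC by 1 nM linked protease is measured over 15 minutes (about 20% conversion) at pH 8.0. Percent inhibition is fitted to a 4-parameter Hill curve.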
# [9] = tested on: Zika virus NS2B-NS3 protease (unlinked complex); experiment: Confirmatory screen GU AMC qHTS for Zika virus inhibitors (AID 1347153); conditions: Recombinant NS2B-NS3 protease, AMC substrate fluorescence;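 also: enzyme at 25 nM with substrate at 10 µM below its Km of 18.3 µM; potency is read from the fitted curve at half-maximal effect; nearly all actives have a fitted effect of over 70% in size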
# Summary of the method: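 Compounds were preincubated 15 min at room temperature with 25 nM noncovalent NS2B-NS3 protease at pH 8.0; AMC substrate added at 10 microM and 15-min fluorescence gain (340/450 nm) converted to percent inhibition, fitted 4-parameter.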
# [10] = ZIKV-mCherry secondary qHTS for Zika virus inhibitors (AID 1347158); conditions: Vero cells, ZIKV-mCherry infection imaging, 48-72 h; series mostly up to 49.2 µM; also: top concentration of the series differs between compounds
# Summary of the method: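 This orthogonal imaging screen measured ZIKV-mCherry infection of Vero cells exposed to compound, MOI 1, 48-72 h. Percent infection came from segmented nuclei scored mCherry-positive above 3 SD of negative controls.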
# [11] = tested on: Zika virus NS2B-NS3 protease (linked construct); experiment: 384 well plate NINDS Rhodamine confirmatory qHTS for Zika virus inhibitors (AID 1347164); conditions: rhodamine-110 peptide substrate fluorescence; series mostly up to 100 µM; also: nearly all actives have a fitted effect of over 65% in size; also: potency is read from the fitted curve at half-maximal effect
# Summary of the method: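 Compounds are incubated about 15 minutes with linked protease (5, 30 or 60 nM final). Rhodamine 110-tagged Ac-LKRR substrate (10 microM final) is added and fluorescence measured after 25 minutes.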
# [12] = tested on: Zika virus NS2B-NS3 protease (linked); experiment: 384 well plate NINDS AMC confirmatory qHTS for Zika virus inhibitors (AID 1347163); conditions: Recombinant NS2B-NS3 protease, Ac-VKTGKR-AMC fluorescence; series mostly up to 100 µM; also: nearly all actives have a fitted effect of over 50% in size; also: potency is read from the fitted curve at half-maximal effect
# Summary of the method: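 Enzyme (5, 30 or 60 nM final) first met test compounds for ~15 min. The AMC-tagged peptide Ac-VKTGKR-AMC followed at 30 microM. Fluorescence was then recorded at 25 min and scaled against no-enzyme and no-inhibitor wells.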
structure (smiles),measurement,setting,value
CC(C)C(=O)O[C@@H]1[C@@H](O)[C@@H](O[C@H]2O[C@H](CO)[C@@H](O)[C@H](O)[C@H]2O)O[C@H](CO)[C@H]1O,Potency,[1],inactive
CC(C)c1cc2c(c(O)c1O[C@@H]1O[C@H](CO)[C@@H](O)[C@H](O)[C@H]1O)CC1(O)CCC(O)C(C)(C)C1CC2 (some centres not stated),Potency,[2],17.1 µM (active)
same,Potency,[1],20 µM (active)
same,Potency,[3],7.94 µM (active)
same,Potency,[4],7.64 µM (active)
same,outcome,[5],inactive
same,outcome,[6],inactive
same,Potency,[7],inactive
OC[C@H]1O[C@@H](OC(CCCCc2ccc(O)cc2)CCc2ccc(O)cc2)[C@H](O[C@@H]2OC[C@](O)(CO)[C@H]2O)[C@@H](O)[C@@H]1O (some centres not stated),Potency,[1],inactive
CN1CCC(c2c[nH]c3ccc(NC(=O)c4ccc(F)cc4)cc23)CC1,Potency,[1],inactive
COc1c(C(CC(C)C)OC(C)=O)ccc(Oc2c(O)cc(C)cc2/C=C/C(C)=O)c1C(=O)O (configuration not stated),Potency,[1],7.08 µM (active)
CC(=O)O[C@@H]1C[C@]2(C)[C@@]3(CCC4[C@@]5(C)CC[C@H](O[C@@H]6O[C@H](C(=O)O)[C@@H](O)[C@H](O[C@@H]7O[C@H](CO)[C@H](O)[C@H](O)[C@H]7O[C@@H]7O[C@@H](C)[C@H](O)[C@@H](O)[C@H]7O[C@@H]7OC[C@](O)(CO)[C@H]7O)[C@H]6O[C@@H]6O[C@H](CO)[C@H](O)[C@H](O)[C@H]6O)C(C)(C)C5CC[C@]42C)O[C@@H](O)[C@]12C3CC(C)(C)[C@@H](OC(=O)/C=C/c1ccc(O)c(O)c1)[C@@H]2OC(=O)/C=C/c1ccccc1 (some centres not stated),Potency,[8],10.5 µM (active)
same,Potency,[9],7.42 µM (active)
same,Potency,[2],3.32 µM (active)
same,Potency,[1],3.16 µM (active)
same,Potency,[3],2.46 µM (active)
same,Potency,[4],1.66 µM (active)
same,"activity change, negative = cytotoxicity",[5],-1.71% [at 8.96 µM] (inactive)
same,"activity change, negative = cytotoxicity",[6],0.159% [at 8.96 µM] (inactive)
Cc1nn(C)c(COc2ccc(N3CCN(S(=O)(=O)N(C)C)CC3)cc2)c1-c1cccc2c(CCCOc3cccc4ccccc34)c(C(=O)O)n(CCN3CCOCC3)c12,Potency,[2],1.75 µM (active)
same,Potency,[1],4.47 µM (active)
same,Potency,[3],inactive
same,Potency,[4],1.56 µM (active)
same,Potency,[7],inactive
C=C1CC2(C(=O)O)CC1CCC2C1(C)CCCC2(C)C(=O)OC(O)C21 (configuration not stated),Potency,[1],inactive
Nc1c(N=Nc2ccc(-c3ccc(N=Nc4cc(S(=O)(=O)O)c5ccccc5c4N)cc3)cc2)cc(S(=O)(=O)O)c2ccccc12,Potency,[2],2.51 µM (active)
same,outcome,[10],inactive
same,Potency,[4],2.24 µM (active)
same,Potency,[11],7.08 µM (active)
NCc1ccc(OCCCc2sc(-c3ccc4c(c3)/C(=N/Nc3nc5ccccc5s3)CCC4)nc2C(=O)O)cc1,Potency,[2],13.9 µM (active)
same,Potency,[1],39.8 µM (active)
same,Potency,[3],inactive
same,Potency,[4],17.5 µM (active)
same,Potency,[7],inactive
CC(C)C1=CCC(C)(O)C(OC2OC(CO)C(O)C(O)C2O)C1 (configuration not stated),Potency,[2],27.3 µM (active)
same,outcome,[10],inactive
same,Potency,[1],22.4 µM (active)
same,Potency,[4],7.68 µM (active)
same,Potency,[11],5.62 µM (active)
same,outcome,[5],inactive
same,outcome,[6],inactive
same,Potency,[7],inactive
O=C(CCO[C@@H]1O[C@H](CO)[C@@H](O)[C@H](O)[C@H]1O)c1ccc(O)cc1,Potency,[1],inactive
CCOc1c2c(c(OCC)c3ccccc13)C(=O)N(c1ccc(CC(=O)NS(=O)(=O)c3ccccc3)cc1)C2,Potency,[8],44.1 µM (active)
same,Potency,[9],44.1 µM (active)
same,Potency,[2],4.94 µM (active)
same,Potency,[1],3.98 µM (active)
same,Potency,[3],8.91 µM (active)
same,Potency,[4],4.41 µM (active)
same,Potency,[12],inactive
same,Potency,[11],inactive
same,outcome,[5],inactive
same,outcome,[6],inactive
C=C1CC23CCC4[C@@](C)(CCC[C@@]4(C)C(=O)O)C2CCC1C3 (some centres not stated),Potency,[2],39.3 µM (active)
same,Potency,[1],20 µM (active)
same,Potency,[3],inactive
same,Potency,[4],44.1 µM (active)
same,Potency,[7],inactive
N#CC1C(=O)Nc2scc(-c3ccc(-c4ccccc4O)cc3)c2C1=O (configuration not stated),Potency,[8],22.1 µM (active)
same,Potency,[2],3.93 µM (active)
same,Potency,[1],2.51 µM (active)
same,Potency,[3],3.16 µM (active)
same,Potency,[4],2.48 µM (active)
same,Potency,[12],6.31 µM (active)
same,Potency,[11],12.6 µM (active)
same,outcome,[5],inactive
same,outcome,[6],inactive
COc1cccc(-n2nc(C(=O)O)cc2-c2ccc(C3CCCCC3)c(Cl)c2)c1,Potency,[8],13.9 µM (active)
same,Potency,[9],12.4 µM (active)
same,Potency,[2],2.21 µM (active)
same,Potency,[1],1.78 µM (active)
same,Potency,[3],2.51 µM (active)
same,Potency,[4],1.97 µM (active)
same,Potency,[11],5.01 µM (active)
same,outcome,[5],inactive
same,outcome,[6],inactive
same,Potency,[7],18.6 µM (active)
CC1C/C=C/C=C\CCCCC(O)C/C=C/C(=O)O1 (configuration not stated),Potency,[2],44.1 µM (active)
same,Potency,[1],17.8 µM (active)
same,Potency,[4],49.4 µM (active)
same,Potency,[7],inactive
OCCc1ccc(O[C@@H]2O[C@H](CO)[C@@H](O)[C@H](O)[C@H]2O)c(O)c1,Potency,[1],inactive
